Bioassay records: PubChem, National Center for Advancing Translational Sciences (NCATS)
TDP1 cell noCPT: qHTS for Inhibitors of human tyrosyl-DNA phosphodiesterase 1 (TDP1): qHTS in cells in absence of CPT | DT40 Tdp1-/- hTDP1 cells, no CPT, ATP luminescence, 48 h | Potency, µM (doses to about 46.2 µM), actives largely listed as inhibitors | 420,000 tested, 15% active; further: nearly all actives have a fitted effect of over 55% in size
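Luminescent ATP content (CellTiter-Glo) served as the growth readout. Knockout chicken DT40 cells expressing human TDP1 were exposed to compounds without camptothecin for a minimum 48 hr at 37 °C.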
TDP1 cell CPT: qHTS for Inhibitors of human tyrosyl-DNA phosphodiesterase 1 (TDP1): qHTS in cells in presence of CPT | chicken DT40 Tdp1-/-;hTDP1 cells + 20 nM CPT, ATP luminescence, 48 h | Potency, µM (top dose mostly 46.2 µM), most hits filed as inhibitors | 420,000 tested, 12% active; further: nearly all actives have a fitted effect of over 55% in size
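Chicken DT40 Tdp1-/- cells stably complemented with human TDP1 were seeded at 400 cells/well in medium containing 20 nM camptothecin, exposed to pin-transferred compounds, and grown at 37 °C for at least 48 hr. Viability was read as ATP luminescence.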
HT1080NT lethal: qHTS for induction of synthetic lethality in tumor cells producing 2HG: qHTS for the HT-1080-NT fibrosarcoma cell line. HT-1080-NT fibrosarcoma viability, CellTiter-Glo ATP luminescence, 48 h. Potency, µM (series often up to 46.1 µM), actives largely listed as cytotoxic. 360,000 tested, 1.6% active. AID 686970, 2013;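 further: NT is the 2HG producing partner of a matched IDH1 knockdown line; nearly all actives have a fitted effect of over 55% in size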
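HT-1080-NT fibrosarcoma cells (2HG-overproducing), 750 cells/well in RPMI with 5% FBS, dosed after 2 h and incubated 48 h at 37C. CellTiter-Glo luminescence normalized to DMSO and no-cell wells; concentration-response curves fitted and classed.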
HT1080 IDH1KD tx: qHTS for induction of synthetic lethality in tumor cells producing 2HG: qHTS for the HT-1080-IDH1KD cell line; Potency, µM (doses to about 46.1 µM), actives largely listed as cytotoxic; HT-1080 IDH1 knockdown viability, ATP luminescence, 48 h; 360,000 tested, 2% active
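CellTiter-Glo luminescence after 48 h compound exposure at 37 degrees C of IDH1-knockdown HT-1080 cells in 5% FBS RPMI. %Activity scaled between DMSO wells and cell-free media wells, with curves fitted and assigned curve classes.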
uPA generation: qHTS for Inhibitors of Cell Surface uPA Generation; cell surface uPA generation assay, qHTS; Potency, µM (top dose mostly 38.3 µM), actives largely listed as inhibitors; 330,000 tested, 0.31% active; AID 540303, 2011; active means well fitted inhibition curve with a large enough effect; inconclusive means small, poorly fitted or top-dose-only effect; inactive means no such curve, though single readings can be large or run the other way; tested in mouse RAW 264.7 cells; further: nearly all actives have a fitted effect of over 55% in size
IL-1B inflam inh: qHTS for Inhibitors of Inflammasome Signaling: IL-1-beta AlphaLISA Primary Screen; AID 743279, 2014; 360,000 tested, 4.7% active; activity change, % at 57.5 µM; THP-1 LPS/ATP IL-1B secretion, AlphaLISA, 16 h; active compounds read low; in the data active means activity change below about -50%; inconclusive means mostly about -30% to -49%
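Secreted IL-1B measured by AlphaLISA bead assay after 16 h compound exposure of THP-1 cells; compounds (final up to 57.5 uM) added 1 h before LPS (250 ng/mL) and ATP (1.25 mM) stimulation; lower signal means less secretion.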
Numbers stand for hits; . = inactive; ? = inconclusive; / = not tested or not shown; [ ] = another dose, or the depositor's remark. Most compounds without a hit are left out; they make up all but 19% or so of the library. Unless noted, the call rests on the fitted dose curve; in most records, active means well fitted curve in the direction sought with a large enough effect; inconclusive means small, poorly fitted or top-dose-only effect, or another doubt; inactive means no such curve, though single readings can be large; an effect the other way counts as inactive or inconclusive.

SMILES | TDP1 cell noCPT | TDP1 cell CPT | HT1080NT lethal | HT1080 IDH1KD tx | uPA generation | IL-1B inflam inh
CC1=C(C(=O)OCc2ccc3c(c2)OCO3)C(c2ccc(Cl)cc2)NC(=O)N1 (configuration not stated) | 2.91µM | 2.31µM | 2.51µM | 2.24µM | ? | .
C=CCC[C@@H](CCCCC)OC(=O)/C=C/[C@@H](O)[C@H](O)C[C@@H](O)CC=C | ? | ? | . | . | / | ?
CCN1/C(=C/C=C/c2sc3ccccc3[n+]2CC)Sc2ccccc21 | 0.15µM | 0.18µM | 1.6µM | 1.5µM | . | -105
Cc1ccc(NC(=O)Cn2c(=O)c3cccn3c3ccccc32)c(Cl)c1 | . | ? | . | . | . | ?
CC(=O)Nc1ccc(NC(=O)C(C)OC(=O)c2ccc3ccccc3n2)cc1 (configuration not stated) | . | . | .[9.24 µM] | . | . | .
COc1ccc(-c2nn(C)c(=O)c3ccccc23)cc1NC(=O)COc1ccc(C)cc1 | 18µM | 23µM | . | . | . | .
COc1ccc(-c2onc(C)c2C)cc1S(=O)(=O)N1CCN(c2cc(C)ccc2C)CC1 | 21µM | ? | / | / | / | /
CCCC(=O)NC(c1ccccc1Cl)c1c(O)ccc2ccccc12 (configuration not stated) | ? | ? | . | . | . | .
Cc1nn(CC(=O)N2CCN(c3ccccc3)CC2)c(=O)c2cc3cc(F)ccc3n12 | . | . | / | / | / | /
COc1ccc(S(=O)(=O)Nc2ccc3c(c2)C(=O)N([C@H](C)CO)C[C@H](C)[C@@H](CN(C)C(=O)Nc2ccc(F)cc2)OCCCC[C@H](C)O3)cc1 | 23.1µM | ? | . | . | / | .
Cc1cc(C(=O)NCc2nnc3n2CCN(Cc2ccc4c(c2)Cc2ccccc2-4)CC3)c(C)o1 | 16.4µM | ? | / | / | / | /
C(/CCc1ccccc1)=N\n1cnnc1 | . | . | . | . | . | .
Cc1ccccc1CN(C)Cc1cc(=O)oc2c(C)c(C)ccc12 | ? | ? | . | ? | . | .
COc1ccc(Cn2c(O)c(C=Nc3ccc(OC)cc3)c3ccccc3c2=O)cc1 | . | . | ? | . | . | .
CCOc1cc(/C=C2\N=C(C)OC2=O)cc(Cl)c1OCC(=O)OC | ? | ? | . | . | . | .
CCOc1cc(C2c3c(oc4cc(C)c(Cl)cc4c3=O)C(=O)N2Cc2ccco2)ccc1O (configuration not stated) | 16µM | 18µM | . | . | / | .
CCN(CC)CCN(C(=O)CCS(=O)(=O)c1ccccc1)c1nc2c(C)cc(C)cc2s1 | 7.31µM | 16.4µM | . | . | ? | -90.0
COc1ccc(/C=C/C(=O)OCC(=O)NC2CCCCCC2)cc1 | ? | . | . | . | / | .
CC(C)c1ccc2occ(CC(=O)Nc3cccc(C(F)(F)F)c3)c2c1 | 29µM | ? | / | / | / | /
COc1cc(CNc2ccc(S(N)(=O)=O)cc2)ccc1OCC(=O)NC1CCCCC1 | . | . | . | . | . | .
CCS(=O)(=O)c1ncc(Cl)c(C(=O)Nc2c(C(=O)c3ccc(C)cc3)oc3ccccc23)n1 | 1.6µM | 1.6µM | / | / | / | /
CCc1nnc(NC(=O)c2ccc(S(=O)(=O)N(CC)Cc3ccccc3)cc2)o1 | 7.3µM | 12µM | . | ? | . | .
Cc1cc(C)cc(Oc2ccccc2C=O)c1 | 4.6µM | 5.8µM | . | ? | . | .
CC1(C)NC(=O)N(CC(=O)OCC(=O)Nc2cc(S(=O)(=O)N3CCCCCC3)ccc2Cl)C1=O | . | . | . | . | . | .
O=C(C1CCCO1)N1CCN(c2c3c(nc4cc(-c5ccc(F)cc5)nn24)CCC3)CC1 (configuration not stated) | 16.4µM | ? | . | . | . | .
Cn1c(-c2ccc(F)c(F)c2)cc2onc(-c3ccccc3)c2c1=O | 23µM | 16µM | . | . | . | .
